Screens as filed in PubChem.
HepG2 viability – kills HepG2 cells in TGF-b inhibitor counter-screen | HepG2 CAGA-GFP viability, ATP luminescence, 18 h | Potency, µM (series often up to 46.1 µM), without a hit: top-dose activity change, negative = cytotoxicity, usual class: cytotoxic | 410,000 tested, 0.76% active | AID 588856; also: potency is read from the fitted curve at half-maximal effect
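HepG2 CAGA-GFP cells (1000/well, DMEM with 1% FBS) received compound, then TGF-beta at 500 pg/mL final, and were incubated 18 hours at 37 degrees C. Viability was read by CellTiter-Glo luminescence. Media-only wells were set as complete cell-killing and DMSO as no toxicity.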
IL1B secr inh – inflammasome signaling inhibition, IL-1 beta readout; 360,000 tested, 4.7% active; THP-1 LPS/ATP IL-1B secretion, AlphaLISA, 16 h; active compounds read low; activity change, % at 57.5 µM; in the data active = activity change below about -50%; inconclusive = mostly about -30% to -49%; also: % is scaled to controls: 0 for no effect and ±100 for the full control effect
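Secreted IL-1B measured by AlphaLISA bead assay after 16 h compound exposure of THP-1 cells; compounds (final up to 57.5 uM) added 1 h before LPS (250 ng/mL) and ATP (1.25 mM) stimulation; lower signal means less secretion.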
TDP1 cell noCPT – qHTS for Inhibitors of human tyrosyl-DNA phosphodiesterase 1 (TDP1): qHTS in cells in absence of CPT. AID 686978, 2013. DT40 Tdp1-/- hTDP1 cells, no CPT, ATP luminescence, 48 h. 420,000 tested, 15% active. Potency, µM (highest dose often 46.2 µM), for inactives: at the top dose activity change, negative = growth inhibition, most hits filed as inhibitors; also: potency is read from the fitted curve at half-maximal effect; % is scaled to controls: 0 for no effect and ±100 for the full control effect; nearly all actives have a fitted effect of over 55% in size
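DT40 Tdp1-/-;hTDP1 cells, no CPT (DMSO vehicle only), 400 cells/well; compounds pin-transferred; ≥48 hr, 37 °C; CellTiter-Glo 30 min RT dark, luminescence read.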
TGFb inhibitor – inhibitors of TGF-b signaling. HepG2 CAGA-GFP TGF-b/SMAD3 reporter, GFP fluorescence, 18 h; TGF-beta stimulated, 500 pg/mL final. Potency, µM (series often up to 46.1 µM), inactives show at the highest dose activity, negative = inhibition, actives largely listed as inhibitors. 410,000 tested, 1.2% active; also: potency is read from the fitted curve at half-maximal effect; % is scaled to controls: 0 for no effect and ±100 for the full control effect; nearly all actives have a fitted effect of over 65% in size
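Using HEPG2 CAGA-GFP reporter cells at 1000 cells/well, we pinned test compounds, stimulated with recombinant TGF-beta (500 pg/mL final) and measured total well GFP after 18 h.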
TDP1 inh – blocks human tyrosyl-DNA phosphodiesterase 1. Q9NUW8. recombinant TDP1, AlphaScreen DNA substrate cleavage. Potency, µM (titrated, usually from 130 µM), for the others: at the highest dose activity change, negative = inhibition, usual class: inhibitors. 350,000 tested, 0.28% active. AID 485290; also: potency is read from the fitted curve at half-maximal effect; % is scaled to controls: 0 for no effect and ±100 for the full control effect; nearly all actives have a fitted effect of over 40% in size
Target sequence (Q9NUW8 whole entry, looked up): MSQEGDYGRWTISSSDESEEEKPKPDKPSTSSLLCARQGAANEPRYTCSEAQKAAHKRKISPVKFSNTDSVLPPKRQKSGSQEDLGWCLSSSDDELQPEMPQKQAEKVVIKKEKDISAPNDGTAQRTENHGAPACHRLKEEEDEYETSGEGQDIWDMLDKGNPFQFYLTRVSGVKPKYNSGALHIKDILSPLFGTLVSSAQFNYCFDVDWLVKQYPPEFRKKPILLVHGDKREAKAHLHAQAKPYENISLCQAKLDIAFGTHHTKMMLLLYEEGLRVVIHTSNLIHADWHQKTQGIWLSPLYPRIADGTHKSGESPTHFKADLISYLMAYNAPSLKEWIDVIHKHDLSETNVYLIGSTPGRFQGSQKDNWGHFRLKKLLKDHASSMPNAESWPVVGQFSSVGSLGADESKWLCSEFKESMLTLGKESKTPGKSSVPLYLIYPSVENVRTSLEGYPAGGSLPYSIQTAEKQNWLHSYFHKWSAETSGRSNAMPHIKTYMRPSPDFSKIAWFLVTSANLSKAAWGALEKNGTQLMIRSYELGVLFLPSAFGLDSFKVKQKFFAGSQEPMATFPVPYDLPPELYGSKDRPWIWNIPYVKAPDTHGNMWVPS
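Recombinant human Tdp1 (E. coli-expressed, 1 nM final) preincubated with compounds 15 min at room temperature, then 5'-biotin/3'-phosphotyrosine-FITC DNA substrate (15 nM final) added for 5 min. AlphaScreen beads (10 ug/ml final) added 10 min; cleavage lowers signal.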
TDP1 cell CPT – growth inhibition of DT40 Tdp1-/-;hTDP1 cells with camptothecin (screen for TDP1 inhibitors); chicken DT40 Tdp1-/-;hTDP1 cells + 20 nM CPT, ATP luminescence, 48 h; Potency, µM (doses to about 46.2 µM), for the others: at the top dose activity change, negative = growth inhibition, usual class: inhibitors; 420,000 tested, 12% active; also: potency is read from the fitted curve at half-maximal effect; % is scaled to controls: 0 for no effect and ±100 for the full control effect; nearly all actives have a fitted effect of over 55% in size
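Cell growth measured by CellTiter-Glo luminescence after a minimum 48 h, 37 C compound exposure with 20 nM CPT in Tdp1-knockout DT40 cells stably expressing hTDP1, seeded 400/well; qHTS titration format.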
Starred values were filed as active, the others as inactive; ? = inconclusive; . = not tested or not shown; ! = a repeat was not active; [ ] = another dose, or the depositor's remark. Hits are enriched below; roughly 18% of the tested compounds scored in any of these assays. Unless noted, calls follow the shape of the dose curve; as a rule, active = well fitted curve in the direction sought with a large enough effect; inconclusive = small, poorly fitted or top-dose-only effect, or another doubt; inactive = no such curve, though single readings can be large; an effect the other way counts as inactive or inconclusive.

SMILES	HepG2 viability	IL1B secr inh	TDP1 cell noCPT	TGFb inhibitor	TDP1 inh	TDP1 cell CPT
Cc1cc(/C=C(\C#N)C(=O)Nc2ccccc2)c(C)n1-c1cccnc1	-4%	-76*	?	5%	1%	?
CC(=O)N1CCSc2ccc(S(=O)(=O)NCCc3ccc(Cl)cc3)cc21	-19%	9	?	-12%	-1%	16µM*
CCCn1ccnc1SC(C)C(=O)Nc1c(C)n(C)n(-c2ccccc2)c1=O (configuration not stated)	5%	6	-3%	9%	1%[56.1 µM]	7%
COc1ccc(C(=O)c2c(-c3ccc(OC)cc3)oc3ccc(-c4cc(OC)c(OC)c(OC)c4)cc23)cc1	-7%	-11	9.2µM*	-7%	.	7.3µM*
O=C(NC1CCCC1)c1c[nH]c2ccc(S(=O)(=O)Nc3cccc(C(F)(F)F)c3)cc2c1=O	-66%	.	21µM*	?	.	?
CCOCCCNC(=O)C(=O)Nc1c2c(nn1-c1ccccc1)CSC2	-79%	.	-19%	-8%	8%	-21%
CCOC(=O)C1(Cc2cccc(Cl)c2)CCCN(C(=O)c2cc(C)on2)C1 (configuration not stated)	0%	-1	21µM*	-6%	3%	18µM*
Cc1ccc(S(=O)(=O)N2C[C@H]3n4c(=O)ccc(=O)n4C[C@H](OC(=O)NCc4ccccc4F)[C@@]3(O)C2)cc1	-18%	-108*	21µM*	?	.	?
CCN(CC)CCCNC(=O)c1oc2c(c1C)-c1nn(Cc3ccc(Cl)cc3)cc1CC2	13µM*	.	18µM*	-25%	3%	?
Clc1ccc(-c2nc3ccncc3[nH]2)cc1	-81%	4	?	-18%	-2%	10µM*
O=C(c1cccs1)N1N=C(c2ccccc2)CC1c1ccccc1 (configuration not stated)	-14%	-10	?	?	3%	?
COC1OC2COC(c3ccccc3)OC2C(NC(C)=O)C1OC(C)=O (configuration not stated)	-1%	-5	-11%	-5%	.	0%
Cc1ccc(-n2c(CNc3ccc(F)cc3)nnc2SCC(N)=O)cc1	-30%	0	2%	1%	3%	-10%
COc1ccc(/C=C(\NC(=O)c2ccc(C)cc2)C(=O)N2CCCCC2)cc1	-18%	0	1%	-1%	.	0%
CC(C)c1cc(-c2nc(-c3ccccc3)no2)n[nH]1	-58%	.	?	?	-8%	?
Cc1nn(CCCC(=O)NCCc2ccccc2)c(C)c1[N+](=O)[O-]	-6%	-5	?	1%	-4%	6%
CC(C)c1ccc2c(c1)[C@H]1OCC[C@H]1[C@@H](c1cccs1)N2	4%	-2	10µM*	-12%	8%	16µM*
O=C(Nc1cccnc1)C(Cc1ccccc1)n1cccc1 (configuration not stated)	-24%	0	-15%	-10%	2%	?
CCCCOc1ccc(S(=O)(=O)Nc2ccc(-c3ccc(N4CCCCC4)nn3)cc2)cc1	-22%	.	21µM*	?	-4%	15µM*
CCOc1ccccc1N1CSC2=C(C#N)C(c3c(OC)ccc4ccccc34)CC(=O)N2C1 (configuration not stated)	-12%	12	21µM*	?	4%	?
CCCCc1ccc(NC(=O)CSc2nc(=O)[nH]c3c2CCCC3)cc1	-1%	.	?	-4%	8%	?
CCOC(=O)C1=C(C)NC(=O)NC1c1c(OC)ccc2ccccc12 (configuration not stated)	9%	51	-13%	13%	.	-10%
NC(=O)C(c1ccc(Br)cc1)c1ccc(C(=O)c2ccccc2)cc1 (configuration not stated)	-25%	-91*	15µM*	?	.	?
CCOc1ccccc1N(CC(=O)N1CCN(Cc2ccccc2)CC1)S(=O)(=O)c1ccccc1	-17%	-5	8.2µM*	4%	.	23µM*
COc1ccc(Br)cc1C(=O)NC(=S)Nc1c(C)n(C)n(-c2ccccc2)c1=O	-10%	-22	-25%	0%	.	-3%
SMILES	HepG2 viability	IL1B secr inh	TDP1 cell noCPT	TGFb inhibitor	TDP1 inh	TDP1 cell CPT
Cc1ccc(CNc2nc(C)nc3sc4c(c23)CCC4)cc1	-5%	3	18µM*	?	-3%	23µM*
Cc1ccc(S(=O)(=O)N2c3ccccc3-c3c(ssc3=S)C2(C)C)cc1	-4%	-5	?	?	7%	?
COc1ccccc1CNS(=O)(=O)c1ccc(-c2cnc(C3CC3)o2)cc1	29%	29	0.58µM*	11µM*	2%	0.92µM*!
CCC1=NN2C(=N)/C(=C\c3ccc(OCc4cc(=O)n5nc(CC)sc5n4)c(OC)c3)C(=O)N=C2S1	-20%	14	18%	-14%	40µM*	-18%
CCC(=O)Nc1sc2c(c1C(=O)Nc1ccc(Br)cc1)CCCCC2	-7%	.	21µM*	-8%	-6%[12.3 µM]	?
O=C(CSc1nnc(-c2c[nH]c3ccccc23)n1C1CC1)NC1CCS(=O)(=O)C1 (configuration not stated)	3%	11	-8%	4%	.	-20%
Cn1c(=O)n(C/C=C/c2ccccc2)c(=O)c2c1nc1n2CCN1c1ccc(F)cc1	3%	.	-18%	2%	4%	3%
COC(=O)c1cccc(C(=O)N2CCc3c(cnc(C)c3CNC(=O)/C=C/c3cccs3)C2)c1	.	.	-5%	.	.	9%[9.04 µM]
CSc1sc(-c2ccnc(SCCS(C)(=O)=O)n2)c(-c2ccccc2)c1C#N	10%	66	18µM*	-9%	0%	?
CCOC(=O)N1CCN(c2c(N3CCN(c4ccc(F)cc4)CC3)c(=O)c2=O)CC1	5%	-1	?	-12%	.	-11%
CN(CCO)c1ncnc2c1sc1nc(N3CCOCC3)c3c(c12)CCC3	6%	-23	21µM*	10%	4%	13µM*
